# From the supplement of paper PMC13380429
# Values without a mark were called inactive.
# System: Vero E6 infected with SARS-CoV-2
# Assay: inhibition of SARS-CoV-2 cytopathic effect; higher = more antiviral protection, active = above 15
# Settings: 48 h
Structure (SMILES),inhibition of SARS-CoV-2 cytopathic effect (1 nM) [%],inhibition of SARS-CoV-2 cytopathic effect (8.33 nM) [%],inhibition of SARS-CoV-2 cytopathic effect (100 nM) [%],inhibition of SARS-CoV-2 cytopathic effect (833.33 nM) [%],inhibition of SARS-CoV-2 cytopathic effect (10000 nM)
Cc1ncc(CO)c(/C=N/NC(=O)c2ccncc2)c1O [pyridoxal-isonicotinoyl-hydrazone],3.14,-0.89,-0.41,0.28,-0.54%
N=C(NCCCCCCNC(=N)NC(=N)Nc1ccc(Cl)cc1)NC(=N)Nc1ccc(Cl)cc1 [chlorhexidine],3.47,4.11,4.83,2.74,-3.2%
CN1CCC(=C2c3ccccc3C=Cc3ccccc32)CC1 [cyproheptadine],1.35,-0.26,-1.02,-0.75,-4.89%
Cc1ccc2c(-c3ccccc3)nc(=O)n(C(C)C)c2c1 [proquazone],0.68,0.21,-1.31,-2.03,-0.55%
Cc1ccc(C)c(OCCCC(C)(C)C(=O)O)c1 [gemfibrozil],0.62,-0.19,-0.2,0.31,-0.46%
O=C(/C=C/c1ccc(O)cc1)c1ccc(O)cc1O [isoliquiritigenin],-2.47,-0.17,1.21,0.63,10.8%
COc1cccc(NC(=O)/C=C/c2ccc(Cl)cc2)c1,-1.02,-1.96,-1,-0.56,-4.87%
CCC(CC)Nc1nc(C)c(-c2ccc(OC(F)(F)F)cc2OC)nc1OC,1.38,3.16,1.61,0.57,-0.01%
O=C(NCCS(=O)(=O)c1ccc(C(F)(F)F)cn1)c1ccc(Cl)cc1,4.56,-1.99,5.99,1.04,1.56%
C[C@H]1NC(=O)NC1=O [5-methylhydantoin-(D)],-0.22,-0.75,-0.63,-6.83,0.71%
CC(C)C[C@H](NC(=O)CNC(=O)c1cc(Cl)ccc1Cl)B(O)O [ixazomib],-2.33,2.02,5.21,-11,22.9% (active)
N#Cc1cnc2cnc(NCc3cccnc3)cc2c1Nc1ccc(F)c(Cl)c1,0.87,1.05,2.35,-1.3,-8.45%
NC(=O)OCC(O)COc1ccc(Cl)cc1 (stereo not given) [chlorphensin-carbamate],2.19,-1.72,1.24,2.98,4.44%
CC(C(=O)O)c1ccc2c(c1)CC(=O)c1ccccc1S2 (stereo not given) [zaltoprofen],1.83,2.8,3.97,0.28,1.17%
CN[C@@H]1[C@H](O[C@H]2[C@H](O[C@H]3[C@H](O)[C@@H](O)[C@H](NC(=N)N)[C@@H](O)[C@@H]3NC(=N)N)O[C@@H](C)[C@]2(O)CO)O[C@@H](CO)[C@H](O)[C@H]1O [dihydrostreptomycin],0.2,-0.04,-0.21,0.85,-0.41%
CC(=O)C(=Cc1cc(O)c(O)c([N+](=O)[O-])c1)C(C)=O [nitecapone],-1.48,2.97,1.47,-1.89,-6.91%
O=C1C2CC=CCC2C(=O)N1SC(Cl)(Cl)Cl (stereo not given) [captan],1.85,4.35,4.16,4.29,7.49%
CCCCCOc1ccc(-c2cc(-c3ccc(C(=O)N[C@H]4C[C@@H](O)[C@@H](O)NC(=O)[C@@H]5[C@@H](O)[C@@H](C)CN5C(=O)[C@H]([C@H](O)CC(N)=O)NC(=O)[C@H]([C@H](O)[C@@H](O)c5ccc(O)c(OS(=O)(=O)O)c5)NC(=O)[C@@H]5C[C@@H](O)CN5C(=O)[C@H]([C@@H](C)O)NC4=O)cc3)no2)cc1 [micafungin],-6.42,-5.65,-5.9,-3.13,4.81%
